Assay results: PubChem BioAssay (NCI)
About 83,000 compounds went through this panel and 20% of them were active in at least one assay; those are over-represented in the sample as a whole.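 Assay: single dose, 48 h. Readout: percent growth (0 = no net growth; negative = cell death). Active: <10.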 Unmarked numbers belong to inactive results. The source made the active and inactive calls.

Columns and labels:
Assay in all cases: NCI-60 one-dose screen, 48 h (100 = growth as untreated, 0 = no growth, -100 = all killed)
Settings in all cases: 10 µM unless noted
[1] = tested on: DU-145 prostate
[2] = tested on: K-562 leukemia
[3] = tested on: MALME-3M melanoma
[4] = tested on: MDA-MB-231 breast
[5] = tested on: RXF 393 renal
[6] = tested on: SF-268 CNS
[7] = tested on: SF-295 CNS
[8] = tested on: SF-539 CNS
[9] = tested on: UACC-257 melanoma

SMILES	growth [1]	growth [2]	growth [3]	growth [4]	growth [5]	growth [6]	growth [7]	growth [8]	growth [9]
O=C(c1ccccc1)[C@@H](c1ccccc1)[C@]1(O)C(=O)Nc2ccccc21	103%	102%	98.2%	88.4%	98.6%	84.9%	95.8%	95.3%	96.8%
Cc1ccc(Nc2cc(N)nc(N)n2)cc1	107%	87.9%	102%	108%	114%	93.4%	103%	112%	110%
Nc1ncc(-c2ccc3ncnc(N4CCc5ccc(Cl)cc54)c3c2)cn1	10%	10.5%	-17.4% (active)	-3.01% (active)	-29.4% (active)	11.2%	-7.57% (active)	-68.8% (active)	8.1% (active)
Cc1ccc(C2(C)NC(=O)N(CC(=O)Nc3cccc(C)c3)C2=O)cc1 (stereo unspecified)	110%	112%	100%	99.4%	101%	104%	107%	103%	101%
COc1ccc(-c2cc(-c3ccc(Cl)cc3)c(C#N)c(=O)n2CCCCC(=O)NO)cc1	78.2%	61.8%	73.3%	52.1%	37.3%	85.2%	90.2%	82.5%	80%
CCOC(=O)C1=C(c2ccccc2)N=C2SC=C(c3cccc([N+](=O)[O-])c3)N2C1c1ccc(O)cc1 (stereo unspecified)	102%	112%	96.7%	93.2%	89.1%	94.3%	101%	98.8%	96.1%
Cc1nc2sc(C(=O)Nc3ccccc3)c(N)c2cc1C(O)c1ccccc1 (stereo unspecified)	18.1%	7.04% (active)	60.8%	16.7%	40%	47.9%	4.69% (active)	-5.44% (active)	72.5%
COC(=O)c1c(C)nc(C)c2c1C(=O)C(Br)=C(NCCCCO)C2=O	79.6%	71%	-2.98% (active)	75.1%	77.7%	76.3%	72.1%	89.5%	45.6%
Cc1ccc(-c2nn(CC(=O)N3CCOCC3)c(N)c2C#N)cc1	111%	99.8%	104%	108%	110%	99%	102%	99.2%	107%
COc1ccc(S(=O)(=O)NC2c3ccccc3CC2O)cc1OC (stereo unspecified)	111%	102%	110%	112%	117%	93.6%	98.3%	101%	111%
COC12C=C/C(=C(/C(=O)OCc3ccccn3)C(=O)CCCCCCCCC3(OC)C=C/C(=C(/C(=O)OCc4ccccn4)C(=O)CCCCCCCC1)O3)O2	-24.5% (active)	-0.106% (active)	-60.1% (active)	7.85% (active)	-82.5% (active)	-8.87% (active)	-25.7% (active)	-28.3% (active)	11%
C=C(C)[C@@H]1CC[C@]2(COCCCNCCCN)CC[C@]3(C)[C@H](CC[C@@H]4[C@@]5(C)CC[C@H](OCCCN)C(C)(C)[C@@H]5CC[C@]43C)[C@@H]12	-49.5% (active)	-40% (active)	-88.1% (active)	-85.6% (active)	28.8%	-35% (active)	102%	-95.7% (active)	13.8%
C#C[C@]1(O)CC[C@H]2[C@@H]3CC=C4c5sc(-c6ccccc6)nc5CC[C@]4(C)[C@H]3CC[C@@]21C	96.1%	17.6%	97.5%	89%	32.3%	83.4%	41.4%	31.6%	84.6%
O=C1NC(=O)C(=Cc2cc(-c3ccc(Cl)cc3)n(-c3ccccc3)n2)C(=O)N1	105%	90.6%	99.2%	99.8%	86%	105%	93.8%	96.5%	101%
COc1ccc(Nc2nc(Nc3cc(C)[nH]n3)c3cc(OC)c(OC)cc3n2)cc1	-86.2% [20 µM] (active)	-10.8% [20 µM] (active)	-97.7% [20 µM] (active)	-94.2% [20 µM] (active)	-94.4% [20 µM] (active)	-66.8% [20 µM] (active)	-94.2% [20 µM] (active)	-97.2% [20 µM] (active)	-76.8% [20 µM] (active)
COc1ccc(-c2ccc(-c3ccc(C(=N)N)nc3)s2)cc1	-91.5% (active)	-27% (active)	87.7%	-79.8% (active)	66.4%	-65.4% (active)	-81.2% (active)	-98.4% (active)	84.6%
COc1ccc(/C=N\NC(=O)c2ccc3nc(-c4ccc(Cl)cc4)[nH]c3c2)cc1	79.3%	31.9%	6.53% (active)	39.8%	43.8%	19.9%	-38.9% (active)	42.6%	54.4%
CCOC(=O)c1c2c(n3ccc(NC(=O)CCN4CCCC4)cc13)C(=O)c1ncccc1C2=O	-89.3% (active)	-40.3% (active)	66.3%	-71.2% (active)	47.5%	-67.8% (active)	32.2%	-75.8% (active)	105%
O=C(COc1ccc(/C=C2\Oc3ccccc3C2=O)cc1)Nc1nccs1	109%	70.1%	98.1%	76.6%	95.5%	75.1%	116%	99.9%	113%
COc1ccc(N/N=C/c2ccc3c(c2)Sc2ccccc2N3C)cc1	58.7%	4.21% (active)	107%	84.2%	105%	53.7%	6.85% (active)	57.1%	96.1%
CC(C)(C)c1ccc(C(=O)Nc2sc3c(c2C#N)CCC(=O)C3)cc1	64.2%	9.48% (active)	-18.6% (active)	-5.45% (active)	-29.9% (active)	22.4%	10.3%	-35.6% (active)	19.8%
CCOC(=O)c1cc(C(=O)c2cc(OC)cc(OC)c2)n2ccccc12	53.8%	15.8%	31.8%	55.8%	49.6%	46.8%	26.1%	44.8%	43.9%
NC(=N\N=C/c1ccc(Cl)cc1Cl)/C(N)=N\N=C/c1ccc(Cl)cc1Cl	90.6%	80.6%	88.3%	71.1%	83.6%	89.7%	60%	43.5%	118%
O=C(Nc1cccc(Cl)c1)Oc1c(Cl)c(Cl)c(Cl)c(Cl)c1Cl	95.6%	98.6%	101%	94.3%	117%	95.9%	90%	95.3%	110%
Cn1cc(-c2nc(-c3c[nH]c4c(Cl)nccc34)cs2)c2ccccc21	92.6%	89.3%	113%	98.9%	90.4%	98.5%	103%	90.5%	71.8%
O=C(OCc1ccc2c(Br)cc(Br)c(O)c2n1)N1CCN(C(=O)c2cc3ccccc3[nH]2)CC1	48.9%	21.7%	51.5%	46.3%	41%	31.6%	21.3%	47.9%	31.5%
CC(C)(C#N)c1cc(C(=O)Nc2cc(Nc3ncccc3-c3ncnc4nc[nH]c34)ccc2F)cc(C(F)(F)F)c1	66%	5.56% (active)	2.06% (active)	18.3%	91.7%	66.2%	74.5%	32.1%	12%
CC(C)(C)[C@H](OCc1cn([C@H]2C[C@@H](O)[C@@H](CO)O2)c(=O)[nH]c1=O)c1ccc(C#Cc2ccccc2)cc1[N+](=O)[O-]	86.4%	60.5%	84%	91.7%	47.2%	81.5%	82%	97.1%	83.5%
Cc1[nH]c(C2CC(c3ccc(C(F)(F)F)c(F)c3)=NN2C)c(C)c1C(=O)NCC(F)(F)F (stereo unspecified)	96.3%	85.6%	93.8%	85.4%	93.7%	92.4%	94.9%	96.7%	97.9%
